# Test results: PubChem BioAssay AID488841 (Sanford-Burnham Center for Chemical Genomics, 2010)
# Among all 1,400 compounds or so, about 380 (27%) were called active. This is one part of the list. Unmarked numbers belong to inactive results.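 Rule for the calls: active = mean inhibition above 50% across duplicate retests at 10 µM; inactive = the rest.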
# Experiment: yeast NALP1 reporter signal suppression – S. cerevisiae, luminescence, single concentration, NALP1 inhibitor project, confirmation (AID 488841);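 note: plate controls were DMSO in galactose medium for no effect and cells in plain SD medium for full effect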
# Conditions: S. cerevisiae NALP1/ASC/Caspase-1 reporter, beta-gal luminescence; at 10 µM; stronger effect = higher value
row,Structure (SMILES),inhibition
1,O=C1c2cccc(O)c2C(=O)c2c(O)cccc21,62.8% (active)
2,CSc1ccccc1NC(=O)Nc1ccccc1Cl,30%
3,C#CCCCCCCC#CCN(C)C,28.6%
4,CCOc1ccc2nc(SC3CC(=O)N(c4cccc(OC)c4)C3=O)sc2c1 (stereo unspecified),32.1%
5,O=C(COC(=O)CCC1CCCCC1)Nc1ccc(OC(F)F)cc1,19.5%
6,O=C(c1ccccc1-c1ccccc1)N1CCN(c2ccccn2)CC1,29.1%
7,C/C(=N\NC(=O)Nc1ccccc1)c1ccccc1,47.1%
8,CSc1ccc(S(=O)(=O)NCc2ccc(C)cc2)cc1,38.7%
9,COC(=O)N/N=C/c1ccc(-c2cccc(Cl)c2)o1,68.8% (active)
10,O=C(C(Cc1ccccc1)n1cccc1)N1CCN(c2ccccc2)CC1 (stereo unspecified),46%
11,COc1ccccc1OCC(=O)N/N=C/C=C/c1ccc([N+](=O)[O-])o1,32.6%
12,CC(C)Sc1nnc([C@H](Cc2ccccc2)NC(=O)OC(C)(C)C)o1,30.7%
13,O=C(O)c1ccc2c(c1)N(Cc1cccc(F)c1)C(=O)CS2,19%
14,O=C(/C=C/c1c[nH]c2ccccc12)c1ccccc1,80.5% (active)
15,CCOC(=O)c1cc(-c2ccccc2)n(CC(=O)Nc2ccc(OC)c(OC)c2)c1C,25.8%
16,COc1ccc(/C=N/NC(=O)c2csc(-n3nc(C)cc3C(F)(F)F)n2)cc1,17.9%
17,OC(COc1ccc2c(c1)CCC2)CN1CCN(c2ccccc2F)CC1 (stereo unspecified),73.8% (active)
18,Cc1ccc2nc(-c3ccc(NC(=O)CN(c4ccccc4C)S(C)(=O)=O)cc3)sc2c1,37.2%
19,CC(C)(C)c1cc(C(=O)O)n[nH]1,-1.95%
20,COc1ccc(CNCC(O)(c2ccccc2)c2ccc(Cl)cc2)cc1 (stereo unspecified),57.9% (active)
21,Cc1cc(Br)ccc1OCCCCN1CCC(C)CC1,52.2% (active)
22,CCOc1ccc(C(=O)C(CN2CCOCC2)c2ccccc2)cc1 (stereo unspecified),51.9% (active)
23,CCCCOc1ccc(C(=O)CCN2CCCCC2)cc1,41.4%
24,CCOc1cccc(N2C(=O)CC(N3CCN(c4ccc(S(=O)(=O)CC)cc4)CC3)C2=O)c1 (stereo unspecified),30.9%

row,Structure (SMILES),inhibition
1,O=C(CSCc1cccc(Cl)c1)Nc1ccccc1-c1ccccc1,35%
2,CC(C)NC(=O)/C(C#N)=C/c1cccc(NC(=O)c2ccccc2Cl)c1,41.1%
3,O=C(NC(CO)Cc1ccc([N+](=O)[O-])cc1)C(Cl)Cl (stereo unspecified),29.8%
4,CCCCCCC(=O)N(O)C1CC(=O)N(Cc2ccccc2)C1=O (stereo unspecified),15.2%
5,CCOc1ccccc1N1CCN(C(=O)CCCc2nc3ccccc3s2)CC1,52.9% (active)
6,N#Cc1cnn(-c2ncnc3sc4c(c23)CCCC4)c1N,33.3%
7,CC(/C=N/NC(=O)CCn1nnc2ccccc21)=C\c1ccccc1,38.2%
8,COC(=O)c1ccc(Oc2ccc(S(=O)(=O)N3CCCCC3)cc2N)cc1,92.3% (active)
9,CC1CCCN(CCOCCSc2ccccc2)C1 (stereo unspecified),39.5%
10,O=C(Nc1cccc(O)c1)c1noc2c1CCc1ccccc1-2,75.4% (active)
11,CCOc1ccc(N=c2oc3cc(O)ccc3cc2C(=O)NCC2CCCO2)cc1 (stereo unspecified),24.5%
12,Cc1cc(C(C)(C)C)cc(S(=O)(=O)Nc2ccc(O)c(C(=O)O)c2)c1C,24.9%
13,CCCCCCC1CCC(C(=O)Nn2c(C)nc3ccccc3c2=O)CC1 (stereo unspecified),44.8%
14,CCOc1ccc(N2C(=O)CC(N)C2=O)cc1 (stereo unspecified),64.3% (active)
15,CC[n+]1c(/C=C2\Sc3ccccc3N2C)ccc2cccc(C)c21,96.8% (active)
16,CC(C)C(C)NC(=O)COc1ccc(S(=O)(=O)N2CCOCC2)cc1[N+](=O)[O-] (stereo unspecified),10.1%
17,Cc1csc(NC(=O)CCc2ccc(S(=O)(=O)N3CCOCC3)cc2)n1,30.4%
18,CCCCNc1nc2ccccc2[nH]1,20.4%
19,CCOCC(O)CNC(=O)c1ccc(OC2CCN(C(=O)c3cccnc3)CC2)cc1 (stereo unspecified),29.6%
20,COc1ccccc1C(=O)Nc1ccc(OCc2nnc3c4ccccc4c(C)nn23)cc1,36.5%
21,COc1ccc(/C=N/OC(=O)Nc2ccccc2)cc1[N+](=O)[O-],23.2%
22,COc1ccc(OCCCC(=O)Oc2ccc(OC)cc2)cc1,42.6%
23,O=C1OC(/C=C/c2ccc(Cl)cc2)=NC/1=C/c1ccco1,36.4%
24,CCCCCCCCCCCCCCCC[n+]1ccc(/C=N/O)cc1,82% (active)

row,Structure (SMILES),inhibition
1,CCN(CC)S(=O)(=O)c1cccc(C(=O)N[C@H](C(=O)O)C(C)C)c1,33.2%
2,O=C(Nc1ccc2oc(-c3ccccc3)nc2c1)c1ccco1,86.7% (active)
3,NC(=S)N/N=C/c1coc2c(ccc3ccccc32)c1=O,34.1%
4,Cc1ccc(CN2CCN(/N=C/c3ccc(C(F)(F)F)cc3)CC2)c(C)c1,49%
5,COc1ccc2[nH]c3c(C)c4ccncc4c(C)c3c2c1,94.5% (active)
6,CCCNC(=O)c1nnsc1S(=O)c1ccc(Cl)cc1 (stereo unspecified),99.3% (active)
7,Cc1ccc(C(=O)Nc2ccc3nc(C)sc3c2)s1,77% (active)
8,COc1ccc(OCC#CCNC(C)(C)C)cc1,33.4%
9,O=C(COC(=O)CCSc1ccccc1)NCc1ccccc1Cl,22.2%
10,O=C(OCCN1CCCCC1)c1cc2ccccc2o1,22.6%
11,Cc1sc2nc(SCC(=O)NCc3ccco3)n(Cc3ccccc3)c(=O)c2c1C,24.6%
12,COC1=C(Nc2ccccc2)C(=O)c2ccccc2C1=O,17.4%
13,O=C(Cn1nnc2ccccc21)OCC(=O)c1ccc(Cl)cc1,40.5%
14,CC(C)c1ccc(-c2c(C#N)c(N)nc3c2CCCCC3)cc1,23.8%
15,O=C1c2ccccc2-c2cccc(NS(=O)(=O)c3ccc(C(F)(F)F)cc3)c21,23.4%
16,CCOc1ccccc1C(=O)OCC(=O)Nc1ccc(N2CCCCC2)cc1,36.1%
17,O=C(COC(=O)c1ccc(-c2ccc([N+](=O)[O-])cc2)o1)NC(=O)NC1CCCCC1,37.8%
18,O=C(NCc1cccs1)c1csc2ccccc12,51.3% (active)
19,O=C(Nc1nc2ccccc2s1)C1c2ccccc2Oc2ccccc21,45.9%
20,CC(C)OCCCNC(=O)c1cc2c(=O)n(C)c3ccccc3c2n1C,18.5%
21,CCN(CC)c1ccc(NC(=O)Cn2cc3c(n2)CCC(C)C3)c(C)c1 (stereo unspecified),50.9% (active)
22,CCc1ccc(C(=O)NC(CC(C)C)C(=O)O)cc1 (stereo unspecified),24.6%
23,N/C(Cc1ccc(Cl)cc1)=N\OC(=O)C1CCCCC1,46.6%
24,COc1ccc(C(=O)Cn2c(C(=O)/C=C/c3ccccc3)nc3ccccc32)cc1,25.8%

row,Structure (SMILES),inhibition
1,COC(=O)C(CCSC)NC(=O)Cn1ncc2c(=O)oc3ccccc3c21 (stereo unspecified),35.1%
2,CCn1c(COc2ccccc2C)nnc1SCC(=O)N1CCN(c2ccccc2)CC1,20.6%
3,O=c1[nH][nH]c(-c2ccccc2O)c1C(C[N+](=O)[O-])c1ccc(Cl)cc1Cl (stereo unspecified),37.8%
4,COCC(=O)OCC(=O)Nc1cc(C(C)(C)C)nn1-c1ccccc1,25.4%
5,Cn1c2ccccc2c(=O)c2c(=O)n(C3CCCCCC3)c(C3CCCCC3)nc21,41%
6,CCOc1ccc(/C=C/C(=O)c2ccccc2)cc1OC,53.2% (active)
7,CC(=O)NS(=O)(=O)c1ccc(NC(=O)CSc2ccccc2)cc1,8.45%
8,O=C(NC(N1CCOCC1)C(Cl)(Cl)Cl)c1ccc(Br)cc1 (stereo unspecified),-17.9%
9,COc1ccc(-c2nc(CCNC(=O)c3cccs3)cs2)cc1,41.9%
10,CN(C)CCCN(C(=O)c1ccc2c(c1)CCCC2)c1nc2ccc(Cl)cc2s1,78.2% (active)
11,CCCCNCCOCCOc1ccc(Cl)cc1Br,48%
12,CC1CCCN(c2nc(NCc3ccco3)nc(N)c2[N+](=O)[O-])C1 (stereo unspecified),55.1% (active)
13,O=C(CN1CCN(c2cccc(Cl)c2)CC1)Nc1ccc(S(=O)(=O)N2CCOCC2)cc1,35.4%
14,COc1ccccc1NC1=C(N2CCCCC2)C(=O)c2ccccc2C1=O,49.1%
15,CC(C)C(NS(=O)(=O)c1ccc2c(c1)oc(=O)n2C)C(=O)N1CCN(C2CCCCC2)CC1 (stereo unspecified),25.9%
16,COc1ccc(S(=O)(=O)N2CCOC2CNC(=O)C(=O)NCCCN2CCOCC2)cc1C (stereo unspecified),36.4%
17,CC1CCCCC1NC(=O)/C(C#N)=C/c1ccccc1F (stereo unspecified),39.8%
18,Cc1ccc(N2C(=N)/C(=C3/Nc4ccccc4S3)C(c3ccccc3)C2=O)cc1 (stereo unspecified),35.2%
19,CCSc1ncc(/C=N/Nc2ccccc2)n1C,68.9% (active)
20,CCOC(=O)c1c(C)[nH]c2c1-c1ccccc1C(=O)C2=O,25.1%
21,O=C(CCNC(=O)c1ccccc1Cl)Nc1ccc2c(c1)OCO2,22.9%
22,CCCn1c(-c2cccnc2Cl)nc2cc(Cl)c(Cl)cc21,41.4%
23,O=C1NC(c2ccccc2)Nc2c1sc(=S)n2-c1ccccc1 (stereo unspecified),25.1%
24,Clc1ccc(Nc2ccc(NCc3ccccc3)nn2)cc1,75.7% (active)
